# Screening data deposited in PubChem by several laboratories.
# The list is not random: actives were taken first. Their share in the collection is about 0.94%.
# HER2 expr 66K = Her2 kinase expression inhibition. P04626. SKBR-3 HER2 protein level, AlphaScreen, 18-24 h; hits give low values. HER2 level % of control, % at 10 µM. 65,000 compounds, 0.69% hits. AID 645;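 active = HER2 level under 5% of the carrier-only control; inconclusive = no clear call, values can overlap the other calls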;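 also: 100% = DMSO carrier and 0% = 500 nM PU-H71 HSP90 inhibitor; lower value means stronger loss of Her2 protein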
# Target sequence (P04626 whole entry, looked up): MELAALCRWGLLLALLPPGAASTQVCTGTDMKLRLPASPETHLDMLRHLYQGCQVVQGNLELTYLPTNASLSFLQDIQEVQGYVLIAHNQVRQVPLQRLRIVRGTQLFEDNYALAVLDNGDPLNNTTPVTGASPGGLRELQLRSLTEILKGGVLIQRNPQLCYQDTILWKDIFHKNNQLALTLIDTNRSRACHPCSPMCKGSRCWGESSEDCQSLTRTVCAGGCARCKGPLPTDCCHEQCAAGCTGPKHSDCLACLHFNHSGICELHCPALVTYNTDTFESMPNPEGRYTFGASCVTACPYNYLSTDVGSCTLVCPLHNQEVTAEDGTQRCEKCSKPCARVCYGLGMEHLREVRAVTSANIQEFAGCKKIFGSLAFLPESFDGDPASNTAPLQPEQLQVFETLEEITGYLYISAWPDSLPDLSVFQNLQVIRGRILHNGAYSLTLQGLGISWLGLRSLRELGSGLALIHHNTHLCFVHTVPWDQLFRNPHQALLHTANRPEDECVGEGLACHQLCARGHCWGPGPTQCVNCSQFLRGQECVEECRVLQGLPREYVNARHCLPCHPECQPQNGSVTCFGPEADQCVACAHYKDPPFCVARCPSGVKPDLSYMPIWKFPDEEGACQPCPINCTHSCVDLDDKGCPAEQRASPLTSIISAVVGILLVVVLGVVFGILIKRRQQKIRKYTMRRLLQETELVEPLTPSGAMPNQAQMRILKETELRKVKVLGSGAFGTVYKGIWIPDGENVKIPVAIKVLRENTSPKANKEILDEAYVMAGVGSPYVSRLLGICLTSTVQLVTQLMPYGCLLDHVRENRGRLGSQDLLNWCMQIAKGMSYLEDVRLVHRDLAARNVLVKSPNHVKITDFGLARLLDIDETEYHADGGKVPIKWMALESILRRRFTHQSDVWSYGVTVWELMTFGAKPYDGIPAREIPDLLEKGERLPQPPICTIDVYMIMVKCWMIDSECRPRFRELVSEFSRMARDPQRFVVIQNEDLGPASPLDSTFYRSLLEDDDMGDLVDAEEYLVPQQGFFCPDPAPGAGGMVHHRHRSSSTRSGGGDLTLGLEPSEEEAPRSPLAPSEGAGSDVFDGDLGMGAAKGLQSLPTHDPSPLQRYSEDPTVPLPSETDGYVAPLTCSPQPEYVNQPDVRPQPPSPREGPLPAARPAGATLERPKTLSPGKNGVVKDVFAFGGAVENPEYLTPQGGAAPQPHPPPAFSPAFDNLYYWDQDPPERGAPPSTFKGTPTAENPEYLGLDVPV
# SK-BR-3 tox 24h = SK-BR-3 proliferation inhibitors; SK-BR-3 viability, CellTiter-Glo ATP luminescence, 24 h; hits give low values; viability, % at 10 µM; 41,000 compounds, 0.47% hits;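 active = viability at or below the median of all test compounds minus 3 SD, in both replicates if run twice, cut at about 45% in these data; inconclusive = duplicate replicates that disagree with each other; inactive = viability above that cutoff in every replicate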;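 also: 100% = median untreated cell wells and 0% = median positive control drug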
# MMP13 inh = MMP13 (human) collagenase inhibition; P45452; MMP-13 fTHP FRET cleavage, Mca fluorescence; inhibition, % at 4 µM; 65,000 compounds, 0.07% hits;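 active = inhibition above the mean of compound-free control plate wells plus 3 SD, cut at about 14% in these data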;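 also: 0% = DMSO wells and 100% = wells with reference MMP-13 inhibitor after basal subtraction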
# * marks the source's active call; other numbers are inactive results; ? = inconclusive; . = not tested or not shown.
SMILES,HER2 expr 66K,SK-BR-3 tox 24h,MMP13 inh
Cc1ccc(C)c(S(=O)(=O)c2c(N)n(/N=C/c3ccco3)c3nc4ccccc4nc23)c1,82,95,-72
O=C(Cn1cnc2c(nnn2Cc2ccc(F)cc2)c1=O)N1CCCc2ccccc21,168,.,4
c1ccc2c(c1)ncn2CCC1CCCCC1,.,85,-2
CCOCCCNC(=O)C(NC(=O)CC1NC(=O)NC1=O)c1ccc(Cl)cc1 (stereo unspecified),98,44*,9
Cc1cc(C)nc(Sc2c(C)n[nH]c2C)n1,113,.,-14
CCOC(=O)C1=C(C)NC(=O)C(C#N)C1c1ccncc1 (stereo unspecified),113,132,1
C=CCn1c(=O)c2ccccc2n2c(SCc3nnc(-c4ccccc4Br)o3)nnc12,83,.,1
COc1cc2c(cc1OC)CN(C(=O)CC1CC3CCC1C3)CC2 (stereo unspecified),102,85,-5
CSc1nc2c(c(=O)[nH]1)C(c1ccncc1)C(C(=O)OC(C)C)=C(C)N2 (stereo unspecified),75,83,-2
CCOc1ccc(-c2nc(CSCC(=O)NCc3ccco3)c(C)o2)cc1,91,.,-19
Cn1nnnc1SCC(=O)Nc1c(Cl)cccc1Cl,-20*,.,5
CC(C)NCC(O)Cn1c2c(c3ccccc31)CCc1c-2cnn1-c1ccccc1 (stereo unspecified),-16*,2.2*,-89
CN(C)S(=O)(=O)c1ccc(N2CCOCC2)nc1,94,86,3
COc1ccc(NC(=O)Cn2nnc(-c3ccccc3NC(=O)c3ccco3)n2)cc1,59,28*,4
COc1ccc(S(=O)(=O)N2CCC(C(=O)NCCC3=CCCCC3)CC2)cc1OC,104,95,1
Cc1nc(N)sc1-c1csc(Nc2ccccn2)n1,87,.,12
COc1ccc(OCC(=O)NCc2cccnc2)cc1,-14*,75,5
O=C(O)C1CCCCC1C(=O)Nc1nccs1 (stereo unspecified),86,.,5
C=CS(=O)(=O)c1ccc(Oc2ccc(S(=O)(=O)C=C)cc2)cc1,-22*,?,-3
C[N+](C)(C)C/C=C1/COCO1,120,.,1
Cc1cc(NS(=O)(=O)c2ccc(NC(=O)Cc3cccs3)cc2)no1,81,97,-4
Cc1cc(-c2ccccc2)c(C#N)c(N)n1,102,112,.
O=C(O)CCc1nn2cc(-c3ccccc3)nc2[nH]c1=O,-19*,88,-84
O=C(CSc1nnc(Cn2c(=O)sc3ccccc32)n1-c1ccccc1)Nc1nccs1,83,.,-2
CC1CCCC(NC(=O)c2cn(C)c3ccc(S(=O)(=O)N4CCCC4)cc3c2=O)C1C (stereo unspecified),102,69,1
SMILES,HER2 expr 66K,SK-BR-3 tox 24h,MMP13 inh
COCC(C)NC(=O)CCS(=O)(=O)c1nc(-c2ccc(OC)cc2)cc(C(F)(F)F)n1 (stereo unspecified),-20*,?,-7
CCC(c1nnnn1C1CCCCC1)N(Cc1ccco1)Cc1cc2ccc(OC)cc2[nH]c1=O (stereo unspecified),24,96,-4
O=C(CCN1C(=O)C2C3C=CC(C3)C2C1=O)NCCN1CCCc2ccccc21 (stereo unspecified),110,30*,-16
COc1ccc(-c2noc(C3CCCN(C(=O)c4ccccc4OC)C3)n2)cc1OC (stereo unspecified),46,57,3
O=C1CN(C(=O)COc2ccccc2)CCN1,105,.,2
COc1ccccc1NC(=O)N1CCN(c2cc(-c3ccccc3)nc3ncnn23)CC1,80,83,-2
COc1ccccc1-n1c(SCC(=O)N2CCCC2)nc2cccnc21,86,90,4
CN(C)CC(C(=O)c1ccccc1)c1ccccc1 (stereo unspecified),-55*,6.4*,0
CCc1ccccc1NC(=O)CSc1nnc(-c2ccco2)n1N,105,110,0
CCCn1c(SCC(=O)NCc2ccco2)nc2c1c(=O)n(C)c(=O)n2C,77,86,3
Cn1c(CNC(=O)Nc2cccc(Cl)c2)nnc1SCc1ccccc1,84,105,0
O=c1cc(-c2c(F)c(F)c(F)c(F)c2F)oc2c(F)c(F)c(F)c(F)c12,.,34*,1
COc1ccc(S(=O)(=O)n2nc(-c3cc(OC)c(OC)c(OC)c3)cc2N)cc1OC,93,.,-2
CC1(C(=O)NC2CCCCCCC2)CCC(=O)N1Cc1cccnc1 (stereo unspecified),121,.,0
C=CCn1c(COc2ccccc2)nnc1SCc1ccc(C#N)cc1,110,91,0
Cc1onc(-c2c(F)cccc2Cl)c1C(=O)OCC(=O)Nc1c(C)n(C)n(-c2ccccc2)c1=O,80,91,2
O=C(NCc1ccccc1)N(Cc1nc2ccccc2c(=O)[nH]1)C1CCCC1,72,83,-22
COC(=O)CNc1nc(OC)nc(N(C)C)n1,128,116,4
Cc1ccc(N(O)C(=O)OCCNC(=O)Nc2ccccc2)cc1,124,85,2
Cc1ccc(N2CC(C(=O)NCC3CCCO3)CC2=O)cc1Cl (stereo unspecified),107,94,6
O=c1[nH]c(SCc2cccc(Cl)c2)nc2c1CCCC2,80,.,1
Cn1c(SCC(=O)NC(C)(C)C)nnc1-c1ccc(C(C)(C)C)cc1,70,.,6
CCOC(=O)/C=C/S(=O)(=O)c1ccc(NC(C)=O)cc1,-22*,3.0*,7
COc1cc2[nH]c(=O)n(CCCCCC(=O)N3CCN(c4ccccc4)CC3)c(=O)c2cc1OC,131,85,5
CCCN1C(=O)c2cc(C(=O)NCc3ccc(OC)cc3)ccc2C1O (stereo unspecified),104,91,.
SMILES,HER2 expr 66K,SK-BR-3 tox 24h,MMP13 inh
CC1CCc2c(sc3ncnc(N4CCOCC4)c23)C1 (stereo unspecified),-29*,95,.
CCOc1cccc(-c2nn3c(-c4ccco4)nnc3s2)c1,74,85,-1
CC1CCCN(C(=O)Cn2c(-c3nonc3N)nc3ccccc32)C1 (stereo unspecified),-24*,94,-2
Cc1ccc2c(c1)N(CC(=O)OC(CC(C)C)C(=O)NC1CCCC1)C(=O)CO2 (stereo unspecified),-24*,84,-1
COC(=O)c1cc(=O)nc2sccn12,80,.,-4
CC1CCCCC1NC(=O)c1cn(C)c2ccc(S(=O)(=O)N3CCCC3)cc2c1=O (stereo unspecified),99,43*,-4
O=C1C2ON(c3ccccc3)C(c3cccnc3)C2C(=O)N1c1ccc(Cl)c(Cl)c1 (stereo unspecified),-18*,109,-5
CC(=O)Nc1c(C(=O)N2CCN(c3ncccn3)CC2)cnn1-c1ccccc1Cl,69,94,0
CC1=C(C)C(=O)NC(Nc2nc(C)c3cc(C)cc(C)c3n2)N1 (stereo unspecified),-14*,.,0
Cc1ccccc1NC(=O)C1CCCN1C(=O)NC1CCCCC1 (stereo unspecified),74,91,-3
COc1ccc(S(=O)(=O)N2CCC(C(N)=O)(N3CCCCC3)CC2)cc1,76,.,4
O=C1C2=C(SCCS2)C(=O)N1CCCO,1.1*,105,4
CCOC(=O)N1CCC(Nc2ncnc3c2cnn3-c2ccc(Cl)cc2)CC1,82,94,-6
O=C(c1cc2c(s1)CCCC2)N1CCN(Cc2ccc3c(c2)OCO3)CC1,105,.,-6
Fc1ccc(-c2cc(C(F)(F)F)nc(N3CCCCC3)n2)cc1,106,80,5
c1ccc(Nc2ccccc2Nc2ccccn2)nc1,153,.,2
O=C(O)c1ccccc1NCN1C(=O)C2CC=C(Cl)CC2C1=O (stereo unspecified),-22*,120,-51
CCCSC1=N/C(=C\C=C\c2ccco2)C(=O)S1,-3.4*,.,-7
